PubChem BioAssay (NCI)
Values joined by “and” are separate entries in the source; they are usually repeats but may differ in a detail not shown here. Equal values may be shown once. The panel holds about 83,000 compounds, 20% with a hit somewhere; the sample as a whole holds those more often.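 Cells were grown in 96-well plates and exposed to the test compound at a single concentration for 48 hours; results are reported as percent growth, with values below 10 considered active.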 Values without a mark were called inactive. Active and inactive are the calls of the source.

Test system: HL-60(TB) leukemia
Experiment: NCI-60 one-dose screen, 48 h (100 = growth as untreated, 0 = no growth, -100 = all killed)

SMILES: Nc1ccc(S(=O)(=O)c2ccc(Cl)cc2)cc1
- growth (10 µM unless noted): 100%

SMILES: CCCCCCC1N=C(N)N=C(N)N1c1cccc(Cl)c1 (stereo not given)
- growth (10 µM unless noted): 44.3%

SMILES: O=C1Nc2ccccc2[C@]12CC(c1ccccc1)=NN2
- growth (10 µM unless noted): -15.8% (active)

SMILES: O=c1ccn2nc3ccccc3c2[nH]1
- growth (10 µM unless noted): 93.1%

SMILES: COC(=O)CCC1=C(C)C2=NC1=CC1=NC(=CC3=NC(=Cc4[nH]c(/c(=C(/C)O)c4C)=C2)C(C(C)=O)=C3C)C(C)=C1CCC(=O)OC
- growth (10 µM unless noted): 78.2%

SMILES: CCCCCCCNc1nc(C=O)ncc1-c1ccc(C(F)(F)F)cc1
- growth (10 µM unless noted): 64.4%

SMILES: NC(=O)c1ccc[n+](Cc2ccccc2)c1
- growth (10 µM unless noted): 152%

SMILES: C/C(Nc1ccc(Cl)c(Cl)c1)=C1\CCOC1=O
- growth (10 µM unless noted): 96.6%

SMILES: NC(=O)c1ccccc1NC(=O)c1ccccc1Cl
- growth (10 µM unless noted): 64.4%

SMILES: CCOC(=O)c1sc2ncc(-c3ccc(C)cc3)n2c1C
- growth (10 µM unless noted): 75.4%

SMILES: O=C1Nc2ccccc2/C1=C\c1c(-c2ccc(F)cc2)nc2ccccn12
- growth (10 µM unless noted): 70.3%

SMILES: CCCc1c(C)nc2scc(-c3ccc(Cl)cc3)n2c1=O
- growth (10 µM unless noted): 98%

SMILES: COc1ccc2c(c1)/C(=C1/S/C(=N/c3nnc(C)s3)NC1=O)C(=O)N2Cc1ccc(Br)cc1
- growth (10 µM unless noted): 32.5%

SMILES: COc1ccc(C2C(C#N)=C(N)Oc3n[nH]c(-c4cccs4)c32)cc1I (stereo not given)
- growth (10 µM unless noted): 54.2%

SMILES: O=C(N[C@@H]1CCCc2ccccc21)[C@H](CCC(=O)N1CCN(C2CCCCC2)CC1)N1C(=O)[C@@H](N2C(=O)OC[C@@H]2c2ccccc2)[C@H]1/C=C/c1ccccc1
- growth (10 µM unless noted): -8.1% (active)

SMILES: O=c1ssc(Cl)c1-c1ccccc1
- growth (10 µM unless noted): 48%

SMILES: CCCC(=O)Oc1ccc(/C(=C(\C)c2ccc(OC)cc2)c2ccc(OCCN3CCCCC3)cc2)cc1
- growth (10 µM unless noted): 89.6%

SMILES: Cc1cc(NCc2cc(Nc3ccnc4cc(Cl)ccc34)ccc2F)nc(N2CCSCC2)n1
- growth (10 µM unless noted): -61.4% (active)

SMILES: COC1=CC(c2ccc[nH]2)=N/C1=C\c1[nH]c(C)c(C(=O)CCCCC(=O)NCc2ccccc2)c1C
- growth (10 µM unless noted): 69%

SMILES: c1ccc(-c2nnn(-c3ccccc3)n2)cc1
- growth (10 µM unless noted): 88.9%

SMILES: CS(=O)(=O)OCC1NC(=O)C(COS(C)(=O)=O)NC1=O (stereo not given)
- growth (10 µM unless noted): 98% and 106%

SMILES: COc1ccc(-c2nn(-c3cccc(Cl)c3)cc2C=C(C#N)C#N)cc1
- growth (10 µM unless noted): -36.7% (active)

SMILES: O=C(Nc1nc(-c2ccccc2Cl)cs1)c1cc(-c2ccccc2)nc2ccc(Cl)cc12
- growth (10 µM unless noted): -3.8% (active)

SMILES: CC(=O)c1cc(C)c(OC(=O)c2ccccc2)c(C)c1
- growth (10 µM unless noted): 97.9%

SMILES: O=C(Nc1ccccc1)Nc1cccc(Oc2nnc(Cl)c3ccccc23)c1
- growth (10 µM unless noted): 12.1%

SMILES: O=[N+]([O-])C1C(c2ccccc2)C12c1ccccc1-c1ccccc12 (stereo not given)
- growth (10 µM unless noted): -30.6% (active)

SMILES: O=c1c(N=Nc2nccs2)c(-c2ccccc2)[nH]n1-c1nc(-c2ccccc2)cs1
- growth (10 µM unless noted): 15.8%

SMILES: CCCCCCCCCCCCCCCCC(Br)C(=O)O (stereo not given)
- growth (10 µM unless noted): 111%

SMILES: C/C(=N\NC(=O)c1sc(=S)n(C)c1N)c1cc2ccccc2o1
- growth (10 µM unless noted): 26.6%

SMILES: CCOC(=O)c1cc(C)[nH]c(=O)c1C#N
- growth (10 µM unless noted): 121%

SMILES: COc1cccc(C(=O)NNc2nc(N3CCOCC3)nc(N3CCN(C(c4ccccc4)c4ccccc4)CC3)n2)c1
- growth (10 µM unless noted): 76.4%

SMILES: CC(=O)O[C@H]1C(=O)[C@@]2(C)[C@H]([C@H](OC(=O)c3ccccc3)[C@]3(O)C[C@H](OC(=O)[C@H](O)[C@@H](NC(=O)c4ccccc4)c4ccccc4)C(C)=C1C3(C)C)[C@]1(OC(C)=O)CO[C@@H]1C[C@@H]2O
- growth (0.01 µM): -8.36% (active)
- growth (2.5 µM): -43.6% (active)
- growth (5 µM): -42.4% (active)
- growth (10 µM): -12.3% (active) and -35.8% (active)

SMILES: c1ccc(CO[C@H]2CO[C@H]3[C@@H]2OC[C@H]3OCc2ccccc2)cc1
- growth (10 µM unless noted): 88.4%

SMILES: COc1ccc(C(=O)/C=C/c2ccc(OCc3ccc(Cl)cc3)cc2)cc1OC
- growth (10 µM): 81.2%
- growth (100 µM): 18.7%

SMILES: COc1ccc(C(=O)/C=C/c2ccc(OCc3cccc(C(F)(F)F)c3)c(OC)c2)cc1OC
- growth (10 µM): 36.4%
- growth (100 µM): -17.8% (active)
